# In PubChem BioAssay AID686979 (National Center for Advancing Translational Sciences (NCATS), 2013):
# About 50,000 (12%) of roughly 420,000 compounds were called active. A call without a number means that no potency is given here. Roughly 26% stayed inconclusive and do not appear here. The sample as a whole holds a higher share of actives than the screen did. A number with no mark means an inactive call. Calls come from the whole dose curve; as a rule, active = well fitted inhibition curve with a large enough effect; inconclusive = small, poorly fitted or top-dose-only effect; inactive = flat fitted curve, though single readings scatter.
# Experiment: qHTS for Inhibitors of human tyrosyl-DNA phosphodiesterase 1 (TDP1): qHTS in cells in presence of CPT; note: nearly all actives have a fitted effect of over 55% in size
# Conditions: chicken DT40 Tdp1-/-;hTDP1 cells + 20 nM CPT, ATP luminescence, 48 h; series mostly up to 46.2 µM
# Method in brief: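 Chicken DT40 Tdp1-/- cells stably complemented with human TDP1 were seeded at 400 cells/well in medium containing 20 nM camptothecin, exposed to pin-transferred compounds, and grown at 37 °C for at least 48 hr. Viability was read as ATP luminescence.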
# Potency is the fitted concentration of half-maximal effect.
SMILES,Potency,"activity change, negative = growth inhibition"
Cc1cccc(OCC(=O)NCC(=O)N/N=C/c2ccc(N(C)C)cc2)c1,inactive,
CN(C(=O)CN1CCN(c2cc(-c3ccc(OCc4ccccc4)cc3)ncn2)CC1)c1ccccc1,18.4 µM (active),
C=CCNCCCCOc1ccccc1,inactive,
CCN(CC)c1ccc(NC(=O)c2ccc(Cl)nc2)cc1,2.91 µM (active),
O=C(CCSCc1ccccc1F)N1CCN(c2ccc(Cl)cc2)CC1,23.1 µM (active),
Clc1cccc(Cl)c1Cn1nnc(-c2cccs2)n1,inactive,
O=C(NCCNc1ccccc1[N+](=O)[O-])c1ccccc1F,inactive,
CCc1c(C)nc2c(-c3ccccc3)c(C)nn2c1Nc1ccc(NC(C)=O)cc1,inactive,
CC1(C)NC(=O)N(CC(=O)Nc2cc(C(F)(F)F)cc(C(F)(F)F)c2)C1=O,inactive,
CC[C@H](C)[C@@H](C(=O)N1CCNCC1)n1cc([C@@H](N)Cc2ccc(O)cc2)nn1,inactive,
O=C(NCCN1CCOCC1)c1cccc(S(=O)(=O)Nc2ccc(F)cc2)c1,inactive,
COc1ccc(C(=O)N(C)CC(O)c2ccccc2)cc1OC1CCN(C(C)=O)CC1 (stereo not drawn),inactive,
OCC[C@H]1C[C@@H](O)[C@H](O)[C@]2(OCCCc3ccccc32)O1,inactive,
CCC(C(=O)NC1CCCC1)N(C(=O)Cn1nnc(-c2ccc(C)o2)n1)c1ccc(OC)c(OC)c1 (stereo not drawn),inactive,
C=CCn1c(P(C)(=O)O)nc2ccccc21,inactive,
Cc1ccc(-c2csc(N3CCN(c4cc5c(cc4Cl)nc(-c4ccncc4)n5CCOCCO)CC3)n2)cc1,16.4 µM (active),
Cc1ccc2oc(C(=O)Nc3ccc(S(=O)(=O)N4CCCCCC4)cc3)cc(=O)c2c1,inactive,
COc1ccc(NC(=O)Nc2cccc(-c3noc(C)n3)c2)cc1,inactive,
CC1(C(=O)O)CCCN(C(=O)/C=C/c2ccccc2)C1 (stereo not drawn),inactive,
Nc1cc(N)nc(SCc2cccc(F)c2)n1,inactive,
COc1ccccc1CNC(=O)CN1CCC(n2cnc3cc(F)ccc32)CC1,inactive,
CCCCN1CC(CO)Oc2cccc(F)c2S1(=O)=O (stereo not drawn),inactive,
O=C(COc1cccc2c1CCNC2=O)NC1CCCCC1,inactive,
CC(=O)Nc1ccccc1-c1nc(CNC(=O)c2ccc(Cl)cc2)c(C)o1,inactive,
O=C(/C=C/c1ccccc1[N+](=O)[O-])OCC(=O)N1CCCC1,inactive,
COc1ccc(O)c(/C=N/N=C/c2cccc([N+](=O)[O-])c2)c1,inactive,

SMILES,Potency,"activity change, negative = growth inhibition"
CCCCc1nnc(NC(=O)CSc2nc(C)cc(=O)[nH]2)s1,inactive,
NS(=O)(=O)c1ccc(N=Cc2ccc(Br)s2)cc1,inactive,
CO[C@]1(NC(=O)CSC(F)F)C(=O)N2C(C(=O)O)=C(CSc3nnnn3CCO)CO[C@H]21,inactive,
Cc1ccnc2nc(C(=O)OCC(=O)N(CC(C)C)CC(C)C)nn12,inactive,
CCn1c(CNC(=O)c2ccccc2)nnc1SCC(=O)N1CCN(c2ccccc2)CC1,inactive,
CCOc1ccc(NC(=O)c2cccc3c2C(=O)N(CC2CCCO2)C3)cc1 (stereo not drawn),inactive,
CN(c1ccccc1)S(=O)(=O)c1ccc(Cl)c(C(=O)OCC(=O)NCc2ccco2)c1,inactive,
CCOC(=O)c1cc2n(c1N)-c1ccccc1C2=O,inactive,
O=C(Cc1ccc([N+](=O)[O-])cc1)N/N=C/c1ccco1,inactive,
O=C(C[C@@H]1C/C=C\CCC(=O)OC[C@@H]2CCCN2C1=O)NCCO,inactive,
COc1cc(=O)n2c(c1C(=O)NCc1ccco1)CCN(Cc1ccccc1)CC2,,13.5% [at 9.04 µM]
COc1ccccc1NC(=O)c1cc(Cl)nc2ccccc12,inactive,
Cc1nc2ccc(NC(=O)C3CCCCC3)cc2s1,inactive,
COCCCNc1nc2c(-c3cccc(C(F)(F)F)c3)nnn2c2ccccc12,inactive,
O=c1[nH]c2cccnc2n(CCNc2ncc(C(F)(F)F)cc2Cl)c1=O,inactive,
CC(C(=O)c1ccc(-c2ccccc2)cc1)[n+]1cccc(Br)c1 (stereo not drawn),inactive,
COc1ccc(-n2ncc3c(SCC(=O)NNC(C)=O)ncnc32)cc1,inactive,
CC(C)CC(COCc1ccc(Cl)cc1)N1CCN(C(=O)c2ccc(C(F)(F)F)cc2)CCC1=O (stereo not drawn),14.6 µM (active),
O=C(CSc1ccccn1)N1CCN(S(=O)(=O)c2ccc(Cl)cc2)CC1,inactive,
O=C(CSc1nc2ccc(Nc3nc(N4CCOCC4)nc(N4CCOCC4)n3)cc2s1)NCc1ccco1,25.9 µM (active),
COc1cc2c(cc1OC)C(C)N(S(=O)(=O)c1cnc(Cl)c(Cl)c1)CC2 (stereo not drawn),inactive,
Cc1ccsc1C1C(C#N)=C(N)OC2=C1C(=O)CC(C)(C)C2 (stereo not drawn),inactive,
O=C(O)c1ccc([N+](=O)[O-])cc1Sc1ccsc1,inactive,
C#Cc1cc(N2CCN(C(=O)c3ccoc3)CC2)n2nc(-c3cccc(Cl)c3)cc2n1,7.31 µM (active),
Cc1ccc(CSc2ccc(S(=O)(=O)N3CCCCC3)cn2)cc1,inactive,
CC(=O)c1c(C)[nH]c(C(=O)OCC(=O)Nc2c(C)n(C)n(-c3ccccc3)c2=O)c1C,inactive,

SMILES,Potency,"activity change, negative = growth inhibition"
Cn1cc(C(=O)c2ccc(Cl)cc2Cl)cc1C(=O)NN,inactive,
COc1cccc(-n2c(=O)c3c(C)c(C(=O)N(C)C)sc3n(CC(=O)NCCc3ccc(OC)c(OC)c3)c2=O)c1,inactive,
CNC(=S)N/N=C/c1ccc(OCc2ccccc2)c(Br)c1,9.2 µM (active),
N#C/C(C(=O)N1CCOCC1)=C1/SC(Cc2ccc(F)cc2)C(=O)N1c1ccccc1 (stereo not drawn),inactive,
COc1ccccc1Oc1ccc(N2CC(C(=O)OCC(=O)c3ccc(F)cc3)CC2=O)cc1 (stereo not drawn),inactive,
C=CCOc1ccccc1/C=N/NC(=O)Cc1ccccc1,inactive,
CCOC(=O)C1=C(C)c2ccccc2OC1C(=O)OCC (stereo not drawn),inactive,
Nc1ccc(S(=O)(=O)NC(=O)c2ccccc2)cc1,inactive,
COC(=O)Cc1ccc(NC(=S)NCc2ccccc2)cc1,inactive,
CN(Cc1nc2ccccc2s1)C(=O)c1ccc(F)cc1,inactive,
CC(C)c1nc2cc(C(=O)NC(C)c3cnn(C)c3)ccc2o1 (stereo not drawn),inactive,
CCc1cccc(C)c1Nc1c(-c2ccc(N(C)C)cc2)nc2ncccn12,10.3 µM (active),
CCCOc1ccc(C(=O)Nc2ccc3oc(-c4cccc(Cl)c4Cl)nc3c2)cc1,8.2 µM (active),
COc1ccc(S(=O)(=O)N2CCCCC2)cc1C(=O)NC1CCS(=O)(=O)C1 (stereo not drawn),inactive,
CCOc1cccc(NC(=O)CC#N)c1,inactive,
CCn1c(-c2cccnc2Cl)nc2cc(C)c(C)cc21,inactive,
Cc1ccc(-c2c(N)nc3ncccn23)cc1,inactive,
CC(C)(C(=O)NO)c1ccccc1,inactive,
Cc1ccc(CN2CC(C(=O)NNC(=O)Cn3ccc(C(F)(F)F)n3)CC2=O)cc1 (stereo not drawn),inactive,
CCOC(=O)c1ccc(NC(=S)Nc2cc(C)cc(C)n2)cc1,inactive,
Cc1nc(N2CCN(c3ccccn3)CC2)c2c(C)c(C(=O)Nc3ccc(F)c(Cl)c3)sc2n1,16.4 µM (active),
N#Cc1cc([N+](=O)[O-])ccc1NC(=O)COC(=O)c1cnccn1,inactive,
CCOc1ccc(N(CC(=O)NC2CCCCCC2)S(=O)(=O)c2c(C)[nH]c(=O)[nH]c2=O)cc1,inactive,
CCCOc1cccc(C(=O)NCCCNC(=O)c2cccnc2)c1,inactive,
CCc1nc2sc(C(=O)O)c(N)c2c2c1CCCC2,inactive,
O=C(Nc1ccccc1C(=O)N1CCCCCC1)c1ccccc1Cl,inactive,

SMILES,Potency,"activity change, negative = growth inhibition"
CCC1CN(CCNC(=O)c2cccnc2C)Cc2cc(OC)ccc2O1 (stereo not drawn),,21.1% [at 9.04 µM]
Cc1ccc(NC(=S)NC(=O)c2ccc(-c3ccccc3)cc2)cc1,6.51 µM (active),
CCCCNC(=O)C(C)N(CCN(C)C)C(=O)CCCCCN1C(=O)NC(c2ccc(Cl)cc2)C(C(=O)OCc2ccccc2)=C1C (stereo not drawn),7.31 µM (active),
Cc1cc([N+](=O)[O-])ccc1NC(=O)C1CCCO1 (stereo not drawn),inactive,
Cc1ccc(S(=O)(=O)N2CCCC2C(=O)NCc2ccco2)cc1 (stereo not drawn),inactive,
Cc1c(NS(=O)(=O)c2cc(C(=O)NCCc3ccc(F)cc3)cc(Cl)c2Cl)c(=O)n(-c2ccccc2)n1C,inactive,
CN1/C(=C\C(=O)c2cccnc2Cl)C(C)(C)c2ccccc21,20.6 µM (active),
CC(C)C[C@H](NC(=O)N1CC(=O)Nc2ccccc21)C(=O)N[C@H](Cc1ccccc1)C(=O)O,inactive,
Cn1cnc2c1c(=O)n(Cc1ccccc1C#N)c(=O)n2C,inactive,
Cc1ccc(C(=O)N/C(=C\c2ccc(F)cc2)C(=O)NCCN2CCOCC2)cc1,inactive,
CCCCN(C)c1nnc(NC(=O)Nc2ccc(Br)c(C)c2)s1,inactive,
Cc1cn(C2CC(O)C(CO)O2)c(=O)n(CCCc2ccccc2)c1=O (stereo not drawn),inactive,
O=C(NCCc1c[nH]c2ccccc12)c1cccc(Br)c1,inactive,
O=C(CSc1nnc(SCc2ccc(Cl)cc2)s1)N/N=C/c1ccccc1Cl,18.4 µM (active),
Cc1nc2ccc(C(=O)N/N=C/c3ccc(O)cc3)cc2[nH]1,inactive,
CC1CC(C)CN(C/C=C/c2ccccc2[N+](=O)[O-])C1 (stereo not drawn),inactive,
CCN1CCC2(CC1)N=C(c1ccc(F)cc1)C(=S)N2C(=O)c1ccc(C)cc1,8.2 µM (active),
COc1ccc(CNc2c(CO)cnc3c2cnn3C)cc1,8.2 µM (active),
CCCc1cc(=O)[nH]c(SCC(=O)N2C(C)CCCC2C)n1 (stereo not drawn),inactive,
Cc1ccc(C(=O)NNC(=O)OC(C)(C)C)c(Cl)c1,inactive,
Cc1nc2cc(NCc3cccs3)ccc2n1C,inactive,
CC(=O)Nc1ccc(S(=O)(=O)N2CCn3cccc3C2C)cc1 (stereo not drawn),inactive,
O=C(NN=Cc1ccc([N+](=O)[O-])cc1)C1CC1,inactive,
COc1cc2c(cc1OC)CN(C(=O)c1ccc(S(=O)(=O)N3CCCCCC3)cc1)CC2,20.6 µM (active),
Cc1ccc(-c2cc(N)n(Cc3cccc(Cl)c3)n2)cc1,inactive,
